Screening results as filed in PubChem.
In the library only some 1% were active in any assay of this set; here they are far more common.
MazEF act – MazEF (E. coli) toxin RNase activation; P0AE70; FAM/BHQ RNA-DNA oligo cleavage fluorescence, 5 h; activation, % at 20 µM; hit rate 0.32% among 350,000; AID 504720; in the data active = activation above about 50%
Target sequence (P0AE70 whole entry, looked up): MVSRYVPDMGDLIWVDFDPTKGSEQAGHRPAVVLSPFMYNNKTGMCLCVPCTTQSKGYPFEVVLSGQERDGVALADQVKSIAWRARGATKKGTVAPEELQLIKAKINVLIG
BioA inh – inhibitors of Mycobacterium tuberculosis BioA enzyme | AID 602481 | purified M. tuberculosis BioA enzyme, plate reader | hit rate 0.096% among 360,000 | inhibition, % at 9.99 µM; in the data active = inhibition above about 40%; inconclusive = no clear call, values can overlap the other calls
TcdB GH inh – blocks C. difficile toxin B glycohydrolase activity; P18177; TcdB glycohydrolase enzymatic assay, plate reader; inhibition, % at 9.99 µM; hit rate 0.24% among 350,000; in the data active = inhibition above about 10%
FadD28 FP inh – M. tuberculosis FadD28 bisubstrate binding inhibition. FadD28 bisubstrate probe binding, fluorescence polarization. inhibition, % at 12.5 µM. hit rate 0.22% among 360,000; in the data active = inhibition above about 8.5%, passing the limit was not always enough; inconclusive = no clear call, values can overlap the other calls
Yp Topo-I inh – Y. pestis Topo-I inhibition via cleavage products. AID 504884. activity, % at 10 µM. hit rate 0.064% among 360,000. Y. pestis Topo-I cleavage product accumulation, plate reader; in the data active = activity above about 50%, passing the limit was not always enough; inconclusive = no clear call, values can overlap the other calls
DUSP3 inh – inhibitors of human VHR1 phosphatase (DUSP3); P51452; recombinant VHR phosphatase, pNPP absorbance; inhibition, % at 13.3 µM; hit rate 0.52% among 290,000; in the data active = inhibition above about 50%
Target sequence (P51452 whole entry, looked up): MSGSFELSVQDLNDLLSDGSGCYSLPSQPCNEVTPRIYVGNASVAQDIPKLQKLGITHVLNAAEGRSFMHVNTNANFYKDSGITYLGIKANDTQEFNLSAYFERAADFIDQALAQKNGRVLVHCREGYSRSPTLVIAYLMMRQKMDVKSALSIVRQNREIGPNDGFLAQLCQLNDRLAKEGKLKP
Hits are given with their value; - = inactive; ? = inconclusive; . = not tested or not shown; + = active, no number; ! = not active in a repeat.

SMILES	MazEF act	BioA inh	TcdB GH inh	FadD28 FP inh	Yp Topo-I inh	DUSP3 inh
CC(=O)c1c[nH]c(C(=O)NCc2cccc(C(F)(F)F)c2)c1	-	-	-	-	-	53
COc1ccc(CC(=O)NNC(=S)NC(=O)c2cccnc2)cc1	-	-	15	-	-	-
NC(=O)NC(CC(=O)NCCc1ccccn1)c1ccccc1Cl (stereo not given)	-	-	-	-	-	53.3
OC[C@@H]1[C@@H](c2ccccc2)C2(CN(Cc3nccs3)C2)N1Cc1ccccc1	.	.	-	.	.	.
CCCCCCOc1ccc(N2C(=O)CC(S/C(N)=N/N=C(\C)c3cccs3)C2=O)cc1 (stereo not given)	-	-	.	-	63	-
O=C(N=Nc1c(O)[nH]c2ccc([N+](=O)[O-])cc12)c1ccccc1Cl	-	-	-	-	-	56.6
O=C(COc1ccccc1)Nc1ccc(N2CCCCC2)cc1	-	-	-	-	-	.
COc1ccccc1/C=N/NC(=O)CCSc1ccccc1	-	-	-	-	-	-
Cc1ccc2c(c1)-c1c(cnn1CC(=O)NC(C)CCc1ccco1)CO2 (stereo not given)	-	-	11	-	-	-
Cc1c(Cc2ccccc2)c(=O)n2c([nH]c3ccccc32)c1C#N	-	-	-	-	-	-
CCOC(=O)c1ccc2c(c1)C1C=CCC1C(C(=O)O)N2 (stereo not given)	.	.	.	.	.	-
COCC(=O)N1CC[C@@H]2[C@H]1c1cc(-c3ccc(OC)cc3)ccc1N(C)[C@H]2CO	.	-	17.5	.	.	.
CCOc1ccc(CCNC(=O)Cn2ccc3cc(S(=O)(=O)N4CCCC4)ccc32)cc1	-	-	-	-	-	53
CCOC(=O)c1cccc(NC(=O)CSc2nc(N)cc(N)n2)c1	-	-	.	-	-	56
Cc1ccc(S(=O)(=O)N/N=C/c2ccc(O)cc2O)cc1[N+](=O)[O-]	-	-	-	-	-	-
COC(=O)c1sc(N)c(C(=O)OC)c1CSc1nnnn1C	-	-	.	-	-	-
Cc1cc(-c2ccccc2)c2c3c(c(-c4ccccc4)n2n1)c(=O)n(C)c(=O)n3C	+	-	.	-	-	-
CCC(=O)N1C[C@H](C)[C@@H](OC)CN(C)C(=O)c2cc(NC(=O)NC3CCCC3)ccc2OC[C@@H]1C	.	.	-	.	.	.
COc1ccc(-c2nc(-c3ccccc3)c(-c3cc([N+](=O)[O-])ccc3C)[nH]2)cc1O	-	-	.	-	-	-
C[C@H]1CN([C@@H](C)CO)C(=O)c2c(c3ccccc3n2C)-c2ccccc2CO[C@@H]1CN(C)Cc1ccccc1C(F)(F)F	.	.	-	.	.	.
Cc1ccc2nc(/C(C#N)=C\c3ccc([N+](=O)[O-])o3)[nH]c2c1	-	-	.	-	-	-
Cc1c(Br)c(=O)oc2c(Br)c(O)ccc12	-	.	-	-	-	-
Cc1ccc(S(=O)(=O)N[C@@H]2CC[C@H](CCn3cc(C4CC4)nn3)O[C@H]2CO)cc1	.	-	-	.	.	.
Cc1ccccc1NS(=O)(=O)c1ccc(OCC(=O)N2CCCCC2)cc1	-	-	10.8	-	-	-
C[C@@H]1CN([C@@H](C)CO)C(=O)c2cc(NC(=O)CCC(F)(F)F)ccc2O[C@@H](C)CCCCO[C@@H]1CN(C)C(=O)Nc1ccc(F)cc1	.	-	-	.	.	.
SMILES	MazEF act	BioA inh	TcdB GH inh	FadD28 FP inh	Yp Topo-I inh	DUSP3 inh
CC(=O)N1[C@H](C(=O)NC2Cc3ccccc3C2)[C@@H](CO)[C@@H]2Cn3c(ccc(-c4ccncc4)c3=O)[C@@H]21	.	-	-	.	.	.
O=C(NCCc1ccccc1)c1ccc2nc(-c3ccco3)c(-c3ccco3)nc2c1	-	-	.	-	-	-
C[C@@H]1CN([C@@H](C)CO)C(=O)c2cccc(NC(=O)Nc3ccc(C(F)(F)F)cc3)c2O[C@H]1CN(C)S(C)(=O)=O	.	-	-	.	.	.
CC(C)Oc1ccc(CCC(=O)N/N=C/c2ccc3c(c2)OCO3)cc1	-	.	-	-	-	50.7
CSc1ccc(S(=O)(=O)NCC(=O)OCCOc2ccccc2)cc1[N+](=O)[O-]	78	.	-	-	-	.
O=C(O)c1c(C(=O)O)c(-c2ccc(Br)cc2)n2c1CSC2	-	-	-	13	-	.
CC(=O)Nc1ccc(S(=O)(=O)Nc2nc3ccccc3nc2Nc2ccc(C(=O)O)c(O)c2)cc1	-	-	-	25.5	-	.
C/C(=N\NC(=O)c1ccccc1O)C1C(=O)c2ccccc2C1=O	-	-	.	?	-	-
Cc1nn(-c2cccc(Cl)c2)c(Cl)c1/C=N/NC(=O)c1cccs1	-	.	-	-	-	53.8
Cc1ccc([N+](=O)[O-])cc1-c1[nH]c(-c2ccc(O)c(O)c2)nc1-c1ccccc1	-	-	.	13	-	-
Cc1ccc(/C=N/n2c(C)cc(C)c(C#N)c2=O)cc1	-	-	.	-	-	-
C/C(=N\N=C(/N)SC1CC(=O)N(c2ccc(Br)cc2)C1=O)c1cccs1 (stereo not given)	-	-	-	10	-	-
C/C(=N/NS(=O)(=O)c1cccc([N+](=O)[O-])c1)c1c[nH]c2ccccc12	56.2	-	-	-	-	-
Cc1ccc(N(Cc2cc3cc(C)ccc3[nH]c2=O)C(=O)c2cccs2)cc1	89	.	-	-	-	-
Cc1ccc(N=Nc2[nH]c3ccccc3c2O)cc1	564.5	-	-	-	-	-
CNC(=O)N(O)C1N(/N=C/c2cccnc2)C(=S)SC1(C)C (stereo not given)	-	.	-	-	-	-
COc1ccc(C(=O)NNC(=S)NC(=O)c2cccnc2)cc1	-	.	-	-	-	-
Cn1c(=O)c2c(nc(N3CCOCC3)n2CCSc2ncccn2)n(C)c1=O	-	-	16.8	-	-	-
Clc1ccc(N=c2ssnc2Cl)nc1	-	.	-	-	-	61
CCCNC(=O)N1CCC2(CC1)CN(C(=O)COC)[C@@H](CO)c1c2c2ccc(OC)cc2n1C	.	.	-	.	.	.
CCOC(=O)C1=C(C)N=c2s/c(=C\c3ccc(OCC(=O)O)cc3)c(=O)n2C1c1ccccc1 (stereo not given)	-	-	-	-	-	-
COc1ccc(N=c2oc3c(OC)cccc3cc2C(=O)NCc2ccco2)c(OC)c1	65	-	.	-	-	-
N#C/C(=C\c1ccc([N+](=O)[O-])o1)c1nc2ccccc2[nH]1	-	.	-	.	.	52
CC(C)NC(=O)Nc1ccc2c(c1)CC(=O)N([C@H](C)CO)C[C@H](C)[C@H](CN(C)S(=O)(=O)c1ccccc1)O2	.	-	-	.	.	.
O=c1oc2ccc3ccccc3c2cc1-c1nc2ccccc2o1	329	-	.	-	-	.
CN1[C@@H]2Cn3c(ccc(-c4ccccc4)c3=O)[C@H]1[C@@H](C(=O)NCC1CCCCC1)[C@@H]2CO	.	-	-	.	.	.
CCC(C)C(=O)Nc1nc(C)c(-c2csc(Nc3cc(Cl)ccc3OC)n2)s1 (stereo not given)	-	-	-	-	-	-
O=C(Cn1nc(C(F)F)cc1C1CC1)N1CCCC1	-	-	-	-	-	59
